Laboratory results: publication PMC4336329 (PLoS ONE, 2015)
Screen size: about 310,000 compounds; about 2,200 (0.71%) showed an effect of 50% or more. The effect is printed as a negative number. The sample as a whole holds a higher share of strong results than the screen did.

Molecular target: human ether-à-go-go-related gene (hERG) potassium channel (human, UniProt Q12809)
Assay: primary screen, population patch clamp on CHO cells stably expressing hERG; higher = less effect of the substance

human ether-à-go-go-related gene (hERG) potassium channel, sequence (Q12809 whole entry, looked up): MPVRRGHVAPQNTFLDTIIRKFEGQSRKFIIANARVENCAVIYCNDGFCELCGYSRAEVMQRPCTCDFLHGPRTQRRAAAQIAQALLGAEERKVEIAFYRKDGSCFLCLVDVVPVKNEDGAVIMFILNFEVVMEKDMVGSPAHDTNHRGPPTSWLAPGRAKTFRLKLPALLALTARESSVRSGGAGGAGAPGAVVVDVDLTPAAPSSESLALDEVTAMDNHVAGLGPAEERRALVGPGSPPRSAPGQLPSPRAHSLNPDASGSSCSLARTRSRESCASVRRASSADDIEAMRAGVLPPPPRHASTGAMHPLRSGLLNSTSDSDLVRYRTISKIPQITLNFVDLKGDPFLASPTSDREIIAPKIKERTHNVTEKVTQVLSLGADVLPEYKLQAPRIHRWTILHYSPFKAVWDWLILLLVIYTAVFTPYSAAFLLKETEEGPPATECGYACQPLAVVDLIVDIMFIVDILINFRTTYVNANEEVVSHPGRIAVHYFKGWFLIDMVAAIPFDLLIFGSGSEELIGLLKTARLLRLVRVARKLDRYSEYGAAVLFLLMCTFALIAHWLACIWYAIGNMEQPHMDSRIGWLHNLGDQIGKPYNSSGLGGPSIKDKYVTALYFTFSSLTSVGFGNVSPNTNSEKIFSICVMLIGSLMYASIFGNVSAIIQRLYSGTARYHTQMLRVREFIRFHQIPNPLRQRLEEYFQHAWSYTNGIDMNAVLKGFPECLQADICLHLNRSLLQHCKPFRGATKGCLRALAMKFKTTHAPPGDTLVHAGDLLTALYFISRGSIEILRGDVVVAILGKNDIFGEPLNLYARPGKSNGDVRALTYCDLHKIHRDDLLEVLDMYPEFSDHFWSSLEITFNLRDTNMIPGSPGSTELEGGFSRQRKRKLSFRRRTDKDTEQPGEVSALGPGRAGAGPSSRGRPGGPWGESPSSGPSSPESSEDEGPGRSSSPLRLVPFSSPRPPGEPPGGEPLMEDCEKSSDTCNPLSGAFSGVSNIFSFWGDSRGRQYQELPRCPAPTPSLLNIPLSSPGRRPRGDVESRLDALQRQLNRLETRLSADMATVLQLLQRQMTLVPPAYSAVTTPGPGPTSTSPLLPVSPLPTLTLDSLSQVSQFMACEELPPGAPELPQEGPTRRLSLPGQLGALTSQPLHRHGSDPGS

Row | SMILES | hERG current change (%, negative = inhibition) at 1uM
1 | O=C(COC(=O)c1ccc2ccccc2n1)c1ccc(F)cc1 | -5.55%
2 | CC(=O)N1CCN(c2ccc([N+](=O)[O-])c(-n3nc(C)cc3C)c2)CC1 | -9.97%
3 | O=C(NCCN1CCOCC1)/C(=C\c1ccc(Br)cc1)NC(=O)c1cccs1 | -54%
4 | CCN(CC)S(=O)(=O)c1cccc(NC(=O)c2ccc(C#N)cc2)c1 | 3.29%
5 | CC(Nc1nc(N2CCCC2)nc2ccccc12)c1ccccc1 (stereo not drawn) | -84.6%
6 | CC(NC(=O)c1ccc(S(=O)(=O)N(C)C)cc1)c1ccc(-n2ccnc2)cc1 (stereo not drawn) | -40.5%
7 | CNc1ccccc1C(=O)OCC(=O)c1ccc(F)cc1 | 7.17%
8 | O=C(OCc1nnc(-c2ccc(Br)cc2)o1)c1ccco1 | -3.17%
9 | COCc1ccc(CN2CCCC(CCC(=O)NCc3cccc(OC)c3)C2)o1 (stereo not drawn) | 11%
10 | Cc1cc(C)nc(N2CCC(C(=O)NCc3ccco3)CC2)n1 | 1.22%
11 | COC(=O)c1cc2occc2n1CC(=O)Nc1ccc(OC)c(OC)c1OC | 11.1%
12 | N=c1c(C(=O)NC2CCCC2)cc2c(=O)n3ccccc3nc2n1C1CCCC1 | -89.1%
13 | CCCn1c2ccccc2c2cnn(CC(=O)NCCN(CC)CC)c(=O)c21 | -67%
14 | Cc1cccc(-c2nnc(SCc3ccc(C#N)cc3)n2Cc2ccco2)c1 | -44%
15 | COC(=O)c1[nH]c2cccc(OC)c2c1NC(=O)CCN1CC(C)CC(C)C1 (stereo not drawn) | -4.14%
16 | CCc1ccc(NC(=O)c2cnc3scc(C)n3c2=O)cc1 | 4.58%
17 | CCOc1ccc(CN2CCC(Cc3ccccc3)CC2)cc1 | -76.8%
18 | COc1cccc(C(=O)C2CCCN(C/C=C/c3ccccc3OC)C2)c1 (stereo not drawn) | -2.82%
19 | O=C(Nc1ccc2c(c1)OCCO2)C1CCN(C(=O)c2ccc([N+](=O)[O-])cc2)CC1 | -16.3%
20 | O=C(Nc1cccc(Cl)c1N1CCOCC1)c1ccc(Br)o1 | 4.08%
21 | Cc1ccc(C(=O)N/C(=C\c2sccc2C)C(=O)NCc2ccncc2)cc1 | -1.07%
22 | CN1CCN(C(=O)/C(=C/c2ccc(F)cc2)NC(=O)c2ccccc2)CC1 | -80.8%
23 | CN1C2CCC1CC(OC(=O)c1ccc(Cl)cc1)C2.Cl (stereo not drawn) | -9.75%

Row | SMILES | hERG current change (%, negative = inhibition) at 1uM
24 | O=C(CCN1CCOCC1)Nc1ccc(Br)cc1C(=O)c1ccccc1 | -0.737%
25 | CCCC[C@@H]1C[C@H]1[C@@H](NC(=O)c1ccco1)c1ccc(Cl)cc1 | 6.22%
26 | CCOCCCN(C)C1CCN(C(=O)c2oc3ccccc3c2NC(=O)COc2ccc(F)cc2)CC1 | -85.9%
27 | CCOC(=O)C1(CCOc2ccccc2)CCN(Cc2cc(OC)c3c(c2)OCO3)CC1 | -7.24%
28 | O=C(c1ccccc1)c1ccc(NCCCn2ccnc2)c([N+](=O)[O-])c1 | -65.4%
29 | CCN1CCN(c2nc(Nc3ccc(OC)cc3)nc(N)c2[N+](=O)[O-])CC1 | 1.06%
30 | O=C(c1cccc([N+](=O)[O-])c1)N1CCN(C/C=C/c2ccccc2)CC1 | -21%
31 | CCCCCCCNC(=O)C1(CC2CC(c3ccc(Cl)cc3)=NO2)CCN(C(=O)OC(C)(C)C)CC1 (stereo not drawn) | 18.9%
32 | COc1ccc(NC(=O)Cn2nnc(C(=O)NCCc3ccc(OC)c(OC)c3)c2N)c(OC)c1 | -1.5%
33 | O=C(c1ccc(Cl)s1)N1CCCC(N2CCN(c3ccc(F)cc3)CC2)C1 (stereo not drawn) | -63.2%
34 | CCCCN(C)C(=O)C1CCN(Cc2cccc(OCc3ccccc3)c2)CC1.O=C(O)C(=O)O | -35.6%
35 | c1ccc(-c2oc3ncnc(NCCN4CCOCC4)c3c2-c2ccccc2)cc1 | 9.8%
36 | COC(=O)c1ccc(CN2CCCC(C(=O)c3ccccc3OC)C2)cc1 (stereo not drawn) | -6.6%
37 | COc1ccc(CC2(CO)CCN(Cc3cccn3-c3ccccn3)CC2)cc1 | -84.2%
38 | CN1CCCc2cc3c(C(F)(F)F)cc(=O)oc3nc21 | 14.3%
39 | CCCN1CCC(=O)N([C@H](CSc2ccc(OC)cc2)c2ccccc2)CC1 | -81.7%
40 | CC(=O)c1c(C)nn(CCC(=O)O)c1C | 12.2%
41 | COc1ccc2nc(C)cc(N3CCOCC3)c2c1 | 7.31%
42 | Clc1nc(CN2CCCCC2)nc2sc3c(c12)CCCC3 | 7.88%
43 | Cc1cc(Oc2ccc(-c3ccccc3)cc2)nc(N2CCOCC2)n1 | 2.61%
44 | COc1ccc(C(=O)CCN2CCN(c3ccccc3OC)CC2)cc1.Cl | -4.48%
45 | COc1ccccc1CN1CCC(CNS(=O)(=O)c2cc(-c3cc(C)no3)ccc2OC)CC1 | -33.2%
